In the library only some 2.2% were active in any assay of this set; here they are far more common.
PfHsp90 set2: growth inhibition of yeast expressing Plasmodium Hsp90. actives 0.32% (n = 310,000). S. cerevisiae expressing PfHsp90, BacTiter-Glo ATP, 48 h; yeast lacking PDR1 and PDR3 efflux regulators. inhibition, % at 9.4 µM;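 active means every replicate shows inhibition above about 80%, whatever the replicate mean, limit read from the data; inconclusive means mean inhibition reaches the set limit but some replicate falls short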;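 further: 0% = DMSO neutral controls and 100% = 20 µM radicicol positive controls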
Shn3 inh set2: inhibitors of Schnurri-3 3'UTR reporter in osteoblasts; inhibition, % at 12.5 µM; Clone20 osteoblast Shn3 3'UTR firefly luciferase, 24 h; actives 0.52% (n = 360,000);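 active means mean inhibition of at least 75% with every replicate also reaching 75%; inconclusive means mean inhibition at least 75% but some replicate below; inactive means mean inhibition below 75%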;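 further: 0% = median of neutral control wells and 100% = pilot-screen positive control compound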
Calb FLC: affects C. albicans growth with fluconazole | C. albicans CaCi-2 (fluconazole-resistant clinical isolate) + fluconazole, Alamar Blue growth, 48 h | growth inhibition, % (concentration not given with the values) | actives 0.57% (n = 300,000) | AID 1979;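 active means growth inhibition above about 58% in most replicates, limit read from the data, passing the limit was not always enough; inconclusive means exactly half the replicates above a set limit; inactive means most replicates below a set limit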;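 further: all wells also contain fluconazole at 8 µg/ml as a sub-toxic cotreatment; 0% = median of DMSO wells and 100% = median of geldanamycin control wells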
CSC inhib: cancer stem cell inhibition; cancer stem cell-like cells viability, luminescence; inhibition, % at 7.5 µM; actives 1.1% (n = 300,000); AID 2717; in the data active means inhibition above about 75%; inconclusive means no clear call, values can overlap the other calls; tested in HMLE shEcad cells
Beta cell apopt: beta cell apoptosis inhibition; INS-1E cytokine-induced death, ATP luminescence, 48 h; percent of positive-control rescue, neutral wells zero; protection from apoptosis, % (concentration not given with the values); actives 0.8% (n = 300,000);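 active means Every replicate reaches about 75%, or at least half do and their mean reaches it too, limit read from the data; inconclusive means At least half of replicates reach the limit but their mean does not; inactive means Under half of replicates reach the limit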;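 further: 0% = cytokine-treated negative control wells and 100% = positive control rescue; higher means more ATP so stronger rescue from cytokine killing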
Starred values were filed as active, the others as inactive.

O=C(Nc1cccc(C(F)(F)F)c1)c1cccnc1 was read as Shn3 inh set2 1, Calb FLC 117*, CSC inhib -2 and Beta cell apopt -2.
`O=C(NNC(=O)c1cc(-c2ccccc2)nc2ccccc12)c1csc(N2CCOCC2)n1` gave Shn3 inh set2 6, Calb FLC 48, CSC inhib 12 and Beta cell apopt 8.
Screening O=[N+]([O-])c1ccc(N2CCN(Cc3ccc([N+](=O)[O-])o3)CC2)cc1 returned PfHsp90 set2 -17, Shn3 inh set2 -4, Calb FLC 133*, CSC inhib -5 and Beta cell apopt -1.
`C[C@H]1CC[C@H]2C(=O)N3[C@H](c4cccc(N5CCCC5=O)c4)[C@@H](C)CC[C@H]3C(=O)N2[C@@H]1c1cccc(N2CCCC2=O)c1` gave Calb FLC 8, CSC inhib -3 and Beta cell apopt -1.
For Cc1ccc(S(=O)(=O)NCc2ccc(C(=O)N3CCN(c4ccc([N+](=O)[O-])cc4)CC3)cc2)cc1 the results were PfHsp90 set2 10, Shn3 inh set2 90*, Calb FLC 1, CSC inhib -2 and Beta cell apopt 35.
For CCn1c(/C=C/Nc2ccccc2)[n+](CC)c2cc(Cl)c(Cl)cc21 the results were PfHsp90 set2 -2, Shn3 inh set2 88*, Calb FLC -8, CSC inhib 10 and Beta cell apopt 4.
Screening O=C(CCCCN1CCCCC1)c1ccccc1 returned PfHsp90 set2 -32, Shn3 inh set2 3, Calb FLC -8, CSC inhib -11 and Beta cell apopt -4.
Screening Cc1ccc(S(=O)(=O)N/N=C2/CC(c3ccccc3)Oc3ccccc32)cc1[N+](=O)[O-] (configuration not stated) returned PfHsp90 set2 -32, Shn3 inh set2 -41, Calb FLC 4, CSC inhib 13 and Beta cell apopt 3.
For C(=C\c1nc2ccccc2[nH]1)/c1ccccc1 the results were PfHsp90 set2 78*, Shn3 inh set2 -1, Calb FLC -18, CSC inhib 82* and Beta cell apopt 52.
`C(=N\N(Cc1ccccc1)c1ccccc1)/c1cccnc1` gave PfHsp90 set2 -20, Shn3 inh set2 12, Calb FLC 3, CSC inhib 10 and Beta cell apopt 0.
Screening CCc1ccc(S(=O)(=O)N2CCN(c3ncccn3)CC2)cc1 returned PfHsp90 set2 25, Shn3 inh set2 -1, Calb FLC -3, CSC inhib -12 and Beta cell apopt -1.
Screening COc1ccc(C(=O)/C=C/C(=O)N(CC(=O)NC2CCCCC2)Cc2cccs2)c(O)c1 returned PfHsp90 set2 94*, Shn3 inh set2 93*, Calb FLC -16, CSC inhib 76* and Beta cell apopt 39.
Screening CC(C)(C)c1cnnn1-c1ccc(/C=N/Nc2ccc([N+](=O)[O-])cc2)cc1 returned PfHsp90 set2 -6, Shn3 inh set2 17, Calb FLC -5, CSC inhib 54 and Beta cell apopt 97*.
`Cn1c(/C=C/c2ccccc2)nc2ccccc2c1=O` gave PfHsp90 set2 -1, Shn3 inh set2 -49, Calb FLC 2, CSC inhib 10 and Beta cell apopt 9.
`CCN(c1ccccc1)c1nc(C#N)nc(N(CC)c2ccccc2)n1` gave PfHsp90 set2 -20, Shn3 inh set2 -3, Calb FLC 6, CSC inhib 90* and Beta cell apopt -3.
CCOc1cc(/C=N/O)cc(Br)c1OCc1ccc(Cl)cc1 was read as PfHsp90 set2 -2, Shn3 inh set2 10, Calb FLC 0, CSC inhib 117* and Beta cell apopt 10.
For CC(C)CCCCCCNC(=S)Nc1ccc(S(=O)(=O)N2CCOCC2)cc1 the results were PfHsp90 set2 -22, Shn3 inh set2 68, Calb FLC 0, CSC inhib 91* and Beta cell apopt 98*.
Screening CN(C)c1ccc(/C=C/c2nc3ccccc3c(=O)[nH]2)cc1 returned PfHsp90 set2 -6, Shn3 inh set2 60, Calb FLC 4, CSC inhib 84* and Beta cell apopt 33.
For Cc1nnsc1S(=O)c1ccc(Cl)cc1 (configuration not stated) the results were PfHsp90 set2 10, Shn3 inh set2 -6 and Calb FLC -4.
Screening CCCc1cc(-c2[nH]ncc2-c2ccc(C(=O)OCC)o2)c(O)cc1O returned PfHsp90 set2 4, Shn3 inh set2 26, Calb FLC 9, CSC inhib 51 and Beta cell apopt 23.
For Cc1ccc(S(=O)(=O)Nc2ccc3nc(C)sc3c2)cc1 the results were PfHsp90 set2 25, Shn3 inh set2 45, Calb FLC 4, CSC inhib -13 and Beta cell apopt 25.
OCCC1CN(CC2CCCCC2)CCN1CC1CCCCC1 (configuration not stated) was read as PfHsp90 set2 9, Shn3 inh set2 -3, Calb FLC -19 and CSC inhib 44.
`O=C(NCc1cccnc1)c1ccc(COc2ccccc2Cl)cc1` gave PfHsp90 set2 -9, Shn3 inh set2 26, Calb FLC 34, CSC inhib 8 and Beta cell apopt 103*.
Screening c1ccc(CN2CCN(c3ncnc4c3[nH]c3ccccc34)CC2)cc1 returned PfHsp90 set2 1, Shn3 inh set2 85, Calb FLC 14 and Beta cell apopt 65.
For CN(C)c1ccc(N=Cc2cccn2C)cc1 the results were PfHsp90 set2 10, Shn3 inh set2 -13, Calb FLC 85* and Beta cell apopt 7.
For COc1cc2c(cc1NC(=O)c1cccc([N+](=O)[O-])c1C)oc1ccccc12 the results were PfHsp90 set2 8, Shn3 inh set2 20, Calb FLC -5, CSC inhib 102* and Beta cell apopt 13.
For COc1ccc(-c2noc(-c3ccccc3-c3ccccc3)n2)cc1OC the results were PfHsp90 set2 6, Shn3 inh set2 7, Calb FLC 0, CSC inhib 80* and Beta cell apopt 5.
Screening CC1=Nc2ccccc2/C1=C/c1sc(=N)n(-c2nccs2)c1O returned PfHsp90 set2 13, Shn3 inh set2 29, Calb FLC -2, CSC inhib 111* and Beta cell apopt 57.
COc1ccc(OC)c2c1C(=O)c1ccccc1C2=O was read as Calb FLC -1, CSC inhib -25 and Beta cell apopt -7.
`CNC(=O)N(O)C1N(/N=C/c2cc(Br)ccc2O)C(=S)SC1(C)C` (configuration not stated) gave PfHsp90 set2 -6, Shn3 inh set2 -10, Calb FLC 0, CSC inhib 12 and Beta cell apopt 2.
Screening O=C(C(Sc1ccccc1)c1ccc(Br)cc1)N1CCOCC1 (configuration not stated) returned PfHsp90 set2 -3, Shn3 inh set2 -2, Calb FLC 13, CSC inhib -9 and Beta cell apopt 0.
Screening COc1cccc(C2CC(c3cccs3)=NN2C(=O)CSc2nc3c(cnn3-c3ccc(F)cc3)c(=O)[nH]2)c1OC (configuration not stated) returned PfHsp90 set2 1, Shn3 inh set2 2, Calb FLC 37, CSC inhib 118* and Beta cell apopt 6.
`CCCn1c(C)cc(C(=O)CN2C(=O)c3ccccc3S2(=O)=O)c1C` gave Shn3 inh set2 83*.

Compound activity deposited in PubChem BioAssay by Broad Institute.
